# PubChem BioAssay (EPA / NIEHS)
# Results filed as inconclusive are left out. The source made the active and inactive calls. Rule for the calls: active = hit-call score of the fitted dose curve at least 0.9, where 1 is the maximum; inconclusive = response in the unintended direction; inactive = score below 0.9.
# Target: rat Glutamate, AMPA Site (AMPA), Gria1 (gene 50592) (UniProt P19490)
# Assay: NVS_LGIC_rAMPA: NovaScreen (NVS) Ligand-Gated Ion Channel Assay for rat Glutamate, AMPA Site (AMPA) (AID 2283324)
# Experimental: NVS_LGIC_rAMPA is a biochemical, single-readout assay that uses extracted gene-proteins from Rat forebrain membranes in a tissue-based cell-free assay. Measurements were taken 1 hour after chemical dosing in a 48-well plate.NVS_LGIC_rAMPA is one of one assay component(s) measured or calculated from the NVS_LGIC_rAMPA assay. It is designed to make measurements of radioligand binding, a form of binding reporter, as detected with scintillation counting signals by Filter-based radiodetection technology.Data from the assay component NVS_LGIC_rAMPA was analyzed into 1 assay endpoint. This assay endpoint, NVS_LGIC_rAMPA, was analyzed in the positive analysis fitting direction relative to DMSO as the negative control and baseline of activity. Using a type of binding reporter, loss-of-signal activity can be used to understand changes in the binding as they relate to the gene Gria1. Furthermore, this assay endpoint can be referred to as a primary readout, because the performed assay has only produced 1 assay endpoint. To generalize the intended target to other relatable targets, this assay endpoint is annotated to the ion channel intended target family, where the subfamily is ligand-gated ion channel.
# Binding assays used specific radioligands (tritiated, iodinated) with non-radioactive competitive displacement ligands in agonist or antagonist protocols (as indicated) and various reference compounds and inhibitors to titrate specific binding to receptors and transporters. Most enzyme assays (CYPs, kinases, phosphatases, proteases, HDACs) used recombinant protein and specific substrates (fluorescence mostly, some colorimetric and radioactive) and inhibitors, followed by a biochemical separation of substrate and product. All assays for the biochemical HTS were initially run in duplicate at a single concentration (10 uM for CYP450 assays and 25 uM for all others). […]
# Chain of rat Glutamate, AMPA Site (AMPA), Gria1 (gene 50592) (P19490 whole entry, looked up): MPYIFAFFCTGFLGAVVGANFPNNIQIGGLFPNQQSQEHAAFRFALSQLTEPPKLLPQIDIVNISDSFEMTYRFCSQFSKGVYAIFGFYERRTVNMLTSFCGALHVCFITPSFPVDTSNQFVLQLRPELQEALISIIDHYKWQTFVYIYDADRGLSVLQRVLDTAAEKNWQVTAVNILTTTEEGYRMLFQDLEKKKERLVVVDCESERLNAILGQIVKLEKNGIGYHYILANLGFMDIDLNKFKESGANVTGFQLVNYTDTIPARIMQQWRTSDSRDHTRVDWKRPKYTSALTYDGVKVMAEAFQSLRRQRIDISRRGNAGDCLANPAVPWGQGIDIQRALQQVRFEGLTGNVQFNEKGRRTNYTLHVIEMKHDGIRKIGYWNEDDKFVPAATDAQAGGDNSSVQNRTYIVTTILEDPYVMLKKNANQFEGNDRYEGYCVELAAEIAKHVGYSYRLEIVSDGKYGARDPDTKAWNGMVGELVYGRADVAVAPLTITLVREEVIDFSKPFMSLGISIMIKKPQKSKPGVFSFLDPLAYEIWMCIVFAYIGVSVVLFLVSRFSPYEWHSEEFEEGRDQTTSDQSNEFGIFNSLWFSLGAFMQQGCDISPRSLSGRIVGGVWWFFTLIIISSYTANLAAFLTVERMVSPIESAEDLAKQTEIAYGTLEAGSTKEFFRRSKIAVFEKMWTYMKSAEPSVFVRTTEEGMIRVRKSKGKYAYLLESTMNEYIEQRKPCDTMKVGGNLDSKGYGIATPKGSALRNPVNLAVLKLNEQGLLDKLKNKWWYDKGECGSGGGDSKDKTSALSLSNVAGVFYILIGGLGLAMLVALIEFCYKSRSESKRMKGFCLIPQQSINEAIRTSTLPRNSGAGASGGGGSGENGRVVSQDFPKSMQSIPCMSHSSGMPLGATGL
row,SMILES,outcome
1,Cc1cccc(C)c1N,inactive
2,CC(c1ccc(O)cc1)(c1ccc(O)cc1)c1ccc(O)cc1,inactive
3,Clc1ccc(C(c2ccccc2Cl)C(Cl)(Cl)Cl)cc1 (configuration not stated),inactive

# Target: human Serotonin, 5-Hydroxytryptamine Receptor 3 (5HT3), HTR3A (gene 3359) (UniProt P46098)
# Assay: NVS_LGIC_h5HT3: NovaScreen (NVS) Ligand-Gated Ion Channel Assay for human Serotonin, 5-Hydroxytryptamine Receptor 3 (5HT3) (AID 2283325)
# Outline: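 Initially tested at 25 uM in duplicate, then up to 50 uM in concentration-response for actives, compounds competed with a radioligand for HEK293-derived human 5-HT3 receptor. Bound counts were measured by filtration and scintillation at 1 h; loss of signal versus DMSO.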
# Chain of human Serotonin, 5-Hydroxytryptamine Receptor 3 (5HT3), HTR3A (gene 3359) (P46098 whole entry, looked up): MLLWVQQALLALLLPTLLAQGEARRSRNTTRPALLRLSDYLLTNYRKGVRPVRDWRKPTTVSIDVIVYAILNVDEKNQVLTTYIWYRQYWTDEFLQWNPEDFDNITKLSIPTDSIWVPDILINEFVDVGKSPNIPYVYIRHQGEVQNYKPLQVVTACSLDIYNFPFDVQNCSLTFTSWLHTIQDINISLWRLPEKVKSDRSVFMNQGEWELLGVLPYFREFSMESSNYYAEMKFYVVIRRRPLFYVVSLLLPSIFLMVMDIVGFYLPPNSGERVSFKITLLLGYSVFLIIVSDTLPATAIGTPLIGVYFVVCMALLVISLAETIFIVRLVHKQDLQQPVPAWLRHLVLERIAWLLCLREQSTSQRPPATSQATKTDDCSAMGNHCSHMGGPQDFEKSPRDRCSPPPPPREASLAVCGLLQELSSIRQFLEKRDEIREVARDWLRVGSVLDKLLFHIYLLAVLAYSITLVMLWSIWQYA
SMILES,outcome,AC50
CCCCCCCCCc1ccc(O)cc1,inactive,
O=C(O)C(F)(F)C(F)(F)C(F)(F)C(F)(F)C(F)(F)F,inactive,
O=C(N[C@H]1CN2CCC1CC2)c1cc2ccoc2cn1,,1.35 µM (active)
Clc1ccc(Cl)cc1,inactive,
CCCCCCCCCC[N+](C)(C)CCCCCCCCCC,inactive,

# Target: rat Glutamate, NMDA Agonist Site (GluNMDA), Grin1 (gene 24408) (UniProt P35439)
# Assay: NVS_LGIC_rGluNMDA_Agonist: NovaScreen (NVS) Ligand-Gated Ion Channel Assay for rat Glutamate, NMDA Agonist Site (GluNMDA) (AID 2283327)
# Outline: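 Radioligand displacement at the agonist site on rat forebrain membrane preparations, read by filter scintillation after 1 h. Chemicals were first run at 25 uM in duplicate; those passing threshold were titrated to a 50 uM maximum.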
SMILES,outcome,AC50
CCSC(=O)N(CC)C1CCCCC1,inactive,
CCC(C)(c1ccc(O)cc1)c1ccc(O)cc1,,16.4 µM (active)
CC(c1ccc(O)cc1)(c1ccc(O)cc1)c1ccc(O)cc1,inactive,
Oc1ccc(C(c2ccc(O)cc2)(C(F)(F)F)C(F)(F)F)cc1,,19.5 µM (active)
